{"source": "the supplement of paper PMC8728848", "assay_in_all_cases": "glycan array binding signal (z-score within array); higher = stronger binding", "conditions_in_all_cases": "glycan notation: IUPAC condensed, linker removed", "key": {"[1]": {"target": "GlcNAc(b1-2)[GlcNAc(b1-4)]Man(a1-3)[GlcNAc(b1-4)][GlcNAc(b1-2)Man(a1-6)]Man(b1-4)GlcNAc(b1-4)GlcNAc", "method_in_brief": "(§1)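 Negative Z-scores can be read as non-binding. The Z-score is calculated within each array and then averaged across arrays of one protein sequence at different concentrations or buffers and across linkers. Arrays, 3228 in all, were curated from the Consortium for Functional Glycomics database and kept only where the protein sequence was available.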"}, "[2]": {"target": "GlcNAc(b1-2)[GlcNAc(b1-4)]Man(a1-3)[GlcNAc(b1-4)][GlcNAc(b1-2)[GlcNAc(b1-6)]Man(a1-6)]Man(b1-4)GlcNAc(b1-4)[Fuc(a1-6)]GlcNAc", "method_in_brief": "as §1"}, "[3]": {"target": "GlcNAc(b1-2)[GlcNAc(b1-6)]Man(a1-6)[GlcNAc(b1-2)Man(a1-3)]Man(b1-4)GlcNAc(b1-4)[Fuc(a1-6)]GlcNAc", "method_in_brief": "as §1"}, "[4]": {"target": "GlcNAc(b1-2)[GlcNAc(b1-6)]Man(a1-6)[GlcNAc(b1-4)][GlcNAc(b1-2)Man(a1-3)]Man(b1-4)GlcNAc(b1-4)GlcNAc", "method_in_brief": "as §1"}, "GlcNAc(b1-3)Gal": {"target": "GlcNAc(b1-3)Gal", "method_in_brief": "as §1"}, "GlcNAc(b1-3)GalNAc": {"target": "GlcNAc(b1-3)GalNAc", "method_in_brief": "as §1"}, "[5]": {"target": "GlcNAc(b1-3)[GlcNAc(b1-6)]Gal(b1-4)GlcNAc", "method_in_brief": "as §1"}, "[6]": {"target": "GlcNAc(b1-3)[GlcNAc(b1-6)]GalNAc", "method_in_brief": "as §1"}, "GlcNAc(b1-6)GalNAc": {"target": "GlcNAc(b1-6)GalNAc", "method_in_brief": "as §1"}, "[7]": {"target": "Man(a1-2)Man(a1-6)[Man(a1-3)]Man(a1-6)[Man(a1-2)Man(a1-2)Man(a1-3)]Man(b1-4)GlcNAc(b1-4)GlcNAc", "method_in_brief": "as §1"}, "[8]": {"target": "Man(a1-3)[Man(a1-6)]Man(b1-4)GlcNAc(b1-4)[Fuc(a1-6)]GlcNAc", "method_in_brief": "as §1"}, "[9]": {"target": "Neu5Ac(a2-3)Gal(b1-3)GalNAc6S", "method_in_brief": "as §1"}, "[10]": {"target": "Neu5Ac(a2-3)Gal(b1-3)GlcNAc(b1-4)Gal(b1-4)Glc", "method_in_brief": "as §1"}, "[11]": {"target": "Neu5Ac(a2-3)Gal(b1-3)GlcNAc6S", "method_in_brief": "as §1"}, "[12]": {"target": "Neu5Ac(a2-3)Gal(b1-3)[GlcNAc(b1-6)]GalNAc", "method_in_brief": "as §1"}, "[13]": {"target": "Neu5Ac(a2-3)Gal(b1-4)GlcNAc(b1-3)Gal(b1-4)GlcNAc(b1-3)Gal(b1-4)GlcNAc", "method_in_brief": "as §1"}, "[14]": {"target": "Neu5Ac(a2-3)Gal(b1-4)GlcNAc(b1-3)Gal(b1-4)GlcNAc(b1-6)[Gal(b1-3)]GalNAc", "method_in_brief": "as §1"}, "[15]": {"target": "Neu5Ac(a2-3)Gal(b1-4)GlcNAc(b1-3)[Neu5Ac(a2-3)Gal(b1-4)GlcNAc(b1-6)]GalNAc", "method_in_brief": "as §1"}, "[16]": {"target": "Neu5Ac(a2-3)Gal(b1-4)GlcNAc(b1-6)GalNAc", "method_in_brief": "as §1"}, "[17]": {"target": "Neu5Ac(a2-3)Gal(b1-4)[Fuc(a1-3)]GlcNAc(b1-3)Gal(b1-4)GlcNAc", "method_in_brief": "as §1"}, "Neu5Ac(a2-3)GalNAc": {"target": "Neu5Ac(a2-3)GalNAc", "method_in_brief": "as §1"}, "[18]": {"target": "Neu5Ac(a2-6)Gal(b1-4)GlcNAc(b1-2)Man(a1-3)[GlcNAc(b1-4)][Neu5Ac(a2-6)Gal(b1-4)GlcNAc(b1-2)Man(a1-6)]Man(b1-4)GlcNAc(b1-4)GlcNAc", "method_in_brief": "as §1"}, "[19]": {"target": "Neu5Ac(a2-6)Gal(b1-4)GlcNAc(b1-2)Man(a1-3)[Neu5Ac(a2-6)Gal(b1-4)GlcNAc(b1-2)Man(a1-6)]Man(b1-4)GlcNAc(b1-4)GlcNAc", "method_in_brief": "as §1"}, "[20]": {"target": "Neu5Ac(a2-6)Gal(b1-4)GlcNAc(b1-2)Man(a1-6)[Man(a1-3)]Man(b1-4)GlcNAc(b1-4)GlcNAc", "method_in_brief": "as §1"}, "[21]": {"target": "Neu5Ac(a2-6)Gal(b1-4)GlcNAc(b1-3)Gal(b1-4)GlcNAc(b1-6)[Gal(b1-3)]GalNAc", "method_in_brief": "as §1"}, "[22]": {"target": "Neu5Ac(a2-6)GlcNAc(b1-4)GlcNAc(b1-4)GlcNAc", "method_in_brief": "as §1"}, "[23]": {"target": "Neu5Ac(a2-8)Neu5Ac(a2-3)Gal(b1-3)GalNAc(b1-4)[Neu5Ac(a2-8)Neu5Ac(a2-3)]Gal(b1-4)Glc", "method_in_brief": "as §1"}, "[24]": {"target": "Neu5Ac(a2-8)Neu5Ac(a2-3)[GalNAc(b1-4)]Gal(b1-4)Glc", "method_in_brief": "as §1"}, "[25]": {"target": "Neu5Ac(a2-8)Neu5Ac(a2-8)Neu5Ac(a2-3)[Gal(b1-3)GalNAc(b1-4)]Gal(b1-4)Glc", "method_in_brief": "as §1"}, "[26]": {"target": "Neu5Ac(a2-8)Neu5Ac(a2-8)Neu5Ac(a2-8)Neu5Ac(a2-3)[GalNAc(b1-4)]Gal(b1-4)Glc", "method_in_brief": "as §1"}, "[27]": {"target": "Neu5Gc(a2-3)Gal(b1-3)GlcNAc", "method_in_brief": "as §1"}}, "note": "The full list was thinned out, with the strongest signals kept by preference.", "data": [{"binder": "Cohesin-marm-DC-ASGPR (protein) LDITSHHHHHHDDLDAVRIKVDTVNAKPGDTVRIPVRFSGIPSKGIANCDFVYSYDPNVLEIIEIEPGDIIVDPNPDKSFDTAVYPDRKIIVFLFAEDSGTGAYAITKDGVFATIVAKVKEGAPNGLSVIKFVEVGGFANNDLVEQKTQFFDGGVNVGDTTEPATPTTPVTTPTTTDDLDAASSKFQRDLVTLRTDFSNFTSNTLAEIQALTSQGSSLQETIASLKAEVEGHKQELQAGASELQEHNKQKAHLGRCPHTCVCPSSFVCVPVHSEILLRVQQLVQDLNKLSCQVAILKNNATTERTCCPINWVEHQGSCYWFSRSGKTWPEAERYCQLENTHLVVINSREEQNFVQAHLGSAYTWMGLSDPEGVWKWVDGTDYSSGFQNWKPGQPDDWQGHGLGGGEDCAHFHPDGRWNDDVCQRSYHWVCEAGLTQASQDSHAS", "values": [{"measurement": "glycan array binding signal (z-score)", "setting": "[1]", "result": -0.278}, {"measurement": "glycan array binding signal (z-score)", "setting": "[2]", "result": -0.313}, {"measurement": "glycan array binding signal (z-score)", "setting": "[3]", "result": -0.298}, {"measurement": "glycan array binding signal (z-score)", "setting": "[4]", "result": -0.311}, {"measurement": "glycan array binding signal (z-score)", "setting": "GlcNAc(b1-3)Gal", "result": -0.306}, {"measurement": "glycan array binding signal (z-score)", "setting": "GlcNAc(b1-3)GalNAc", "result": -0.287}, {"measurement": "glycan array binding signal (z-score)", "setting": "[5]", "result": -0.313}, {"measurement": "glycan array binding signal (z-score)", "setting": "[6]", "result": -0.291}, {"measurement": "glycan array binding signal (z-score)", "setting": "GlcNAc(b1-6)GalNAc", "result": 4.74}, {"measurement": "glycan array binding signal (z-score)", "setting": "[7]", "result": -0.287}, {"measurement": "glycan array binding signal (z-score)", "setting": "[8]", "result": -0.31}, {"measurement": "glycan array binding signal (z-score)", "setting": "[9]", "result": -0.245}, {"measurement": "glycan array binding signal (z-score)", "setting": "[10]", "result": -0.303}, {"measurement": "glycan array binding signal (z-score)", "setting": "[11]", "result": -0.277}, {"measurement": "glycan array binding signal (z-score)", "setting": "[12]", "result": -0.303}, {"measurement": "glycan array binding signal (z-score)", "setting": "[13]", "result": -0.288}, {"measurement": "glycan array binding signal (z-score)", "setting": "[14]", "result": -0.307}, {"measurement": "glycan array binding signal (z-score)", "setting": "[15]", "result": -0.311}, {"measurement": "glycan array binding signal (z-score)", "setting": "[16]", "result": 4.81}, {"measurement": "glycan array binding signal (z-score)", "setting": "[17]", "result": -0.244}, {"measurement": "glycan array binding signal (z-score)", "setting": "Neu5Ac(a2-3)GalNAc", "result": -0.309}, {"measurement": "glycan array binding signal (z-score)", "setting": "[18]", "result": -0.308}, {"measurement": "glycan array binding signal (z-score)", "setting": "[19]", "result": -0.126}, {"measurement": "glycan array binding signal (z-score)", "setting": "[20]", "result": -0.314}, {"measurement": "glycan array binding signal (z-score)", "setting": "[21]", "result": -0.308}, {"measurement": "glycan array binding signal (z-score)", "setting": "[22]", "result": -0.312}, {"measurement": "glycan array binding signal (z-score)", "setting": "[23]", "result": -0.296}, {"measurement": "glycan array binding signal (z-score)", "setting": "[24]", "result": 3.43}, {"measurement": "glycan array binding signal (z-score)", "setting": "[25]", "result": -0.305}, {"measurement": "glycan array binding signal (z-score)", "setting": "[26]", "result": 5.27}, {"measurement": "glycan array binding signal (z-score)", "setting": "[27]", "result": -0.264}]}]}
